Inconclusive results are not listed. Calls of active or inactive are those of the source. Calls follow the shape of the dose curve; as a rule, active = well fitted activation curve with a large enough effect; inconclusive = small, poorly fitted or top-dose-only effect; inactive = flat fitted curve, though single readings scatter. Where a SMILES comes first, the peptide text is derived from it. [ ]: non-standard residue; d: D form. 2Abz = Nc1ccccc1C(=O)O
Experiment: Primary redox qHTS assay for identification of artifact compounds. (AID 1845223);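 also: 0% = DMSO and 100% = reference compound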
Conditions: Amplex Red/HRP redox cycling with DTT, fluorescence; series mostly up to 53.8 µM; redox activity (% of DA3003): at the top concentration
In short: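 Redox-cycling detection via DTT (250 uM final) oxidation coupled to Amplex Red (25 uM)/HRP (250 mU/mL) in HBSS. 15 min preincubation plus 30 min after DTT, room temperature. Ex/Em 525/598 nm; 4-parameter Hill fit against DMSO and 10 uM DA3003.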

Row | SMILES | redox activity (% of DA3003)
1 | C/C(=C\CCC(C)(O)c1ccc(C)cc1)C(=O)O (centres undefined) | 17.8% (inactive)
2 | C[C@@H]1CC[C@]2(C)C(C[C@@H](O)[C@H](O)[C@]23CO3)[C@@]1(C)CCc1ccoc1 (some centres undefined) | -1.74% (inactive)
3 | c1ccc(Cc2ncc3c(n2)CCNCC3)cc1 | 0.397% (inactive)
4 | C1CCN2CC3C[C@@H](CN4CCCC[C@@H]34)[C@H]2C1 | -10.9% (inactive)
5 | C[C@@H]1O[C@@H](OC[C@H]2O[C@@H](OCCc3ccccc3)[C@H](O)[C@@H](O)[C@@H]2O)[C@H](O)[C@H](O)[C@H]1O | -17.1% [at 25.6 µM] (inactive)
6 | CC1(CCC(=O)O)C(=O)C=CC23CC4CC(OC4(C)C2O)C13 (centres undefined) | -6.39% (inactive)
7 | C[C@@H]1CC[C@]2(C(=O)O[C@@H]3O[C@H](CO)[C@@H](O)[C@H](O)[C@H]3O)CC[C@]3(C)C(=CCC4[C@@]5(C)C[C@@H](O)[C@H](O)C(C)(C)C5CC[C@]43C)C2[C@]1(C)O (some centres undefined) | 16.5% [at 25.6 µM] (inactive)
8 | C[C@]1(O)CC[C@@H]2C(C(=O)O)=CO[C@@H](O[C@@H]3O[C@H](COC(=O)c4ccc(O)cc4)[C@@H](O)[C@H](O)[C@H]3O)[C@@H]21 | -9.85% [at 25.6 µM] (inactive)
9 | CC(=O)O[C@@H]1[C@H](O[C@@H]2O[C@H](CO)[C@@H](O)[C@H](O)[C@H]2O)[C@@H](O[C@@H]2O[C@@H](C)[C@H](O)[C@@H](O[C@@H]3O[C@H](CO)[C@@H](O)[C@H](O)[C@H]3O)[C@H]2O)[C@H](OC(=O)C23CCC4(C)C(=CCC5C6(C)CC(O)C(O[C@@H]7O[C@H](C(=O)O)[C@@H](O)[C@H](O)[C@H]7O)C(C)(C(=O)O)C6CCC54C)C2CC(C)(C)CC3O)O[C@@H]1C (some centres undefined) | 12.9% [at 11.5 µM] (inactive)
10 | C[C@@H]1C(=O)O[C@H]2[C@H]1CC[C@@]1(C)C(=O)C=C[C@](C)(O)[C@H]21 | 4.49% (inactive)
11 | CC(O)C(O)/C=C/C=C/C(=O)O[C@@H]1C=C2COC(=O)[C@]2(O)[C@@]2(C)CCCC(C)(C)C12 (some centres undefined) | -4.04% [at 25.6 µM] (inactive)
12 | CC(=O)OC[C@@]12[C@H](O)C[C@@H](C)[C@]3(C[C@@H](c4ccoc4)OC3=O)[C@H]1C[C@H](O)C[C@]21CO1 | -15.3% [at 25.6 µM] (inactive)
13 | CC1NC(=O)CNC(=O)C(C(C)C)NC(=O)C2CCCN2C(=O)C(C(C)C)NC(=O)C(Cc2c[nH]c3ccccc23)NC1=O (centres undefined) (cyclo(GAWVPV); configuration not given here) | 11% [at 25.6 µM] (inactive)
14 | COC1=CC(=O)C[C@@H](C)[C@]12Oc1cc(OC)cc(OC)c1C2=O | 1.04% (inactive)
15 | C/C=C(\C)C(=O)OC[C@H]1O[C@H](O[C@H]2O[C@H](CO)[C@@H](OC(=O)/C(C)=C/C)[C@H](O)[C@H]2O[C@@H]2O[C@H](CO)[C@@H](O)[C@H](O)[C@H]2O)[C@H](O[C@@H]2O[C@H](CO)[C@@H](O)[C@H](O)[C@H]2O)[C@@H](O)[C@@H]1O | 3.6% [at 11.5 µM] (inactive)
16 | CNC(=O)c1ccc(Nc2ncc(C(F)(F)F)c(NCc3nccnc3N(C)S(C)(=O)=O)n2)cc1 | -1.43% (inactive)
17 | COc1c2c(c(C)c3c1C(=O)OC3)O[C@@]1(C)C[C@@H](O)[C@]34O[C@](OC)(CC[C@]3(C)[C@H]1C2)OC4(C)C | -9.89% [at 25.6 µM] (inactive)
18 | Cc1cc(O)c(C(C)C)cc1O[C@@H]1O[C@H](CO)[C@@H](O)[C@H](O)[C@H]1O | -15.8% (inactive)
19 | CC(C)CC(=O)OC[C@H]1O[C@@](COC(=O)CC(C)C)(O[C@H]2O[C@H](CO)[C@@H](O)[C@H](O)[C@H]2O)[C@@H](OC(=O)CC(C)C)[C@@H]1OC(=O)CC(C)C | -2.07% [at 25.6 µM] (inactive)
20 | C=CC(C)(O)CC/C=C(\C)C(=O)OCC1OC(OC2CCC3(C)C(CCC4(C)C3CC=C3C5CC(C)(C)C(O)CC5(C(=O)O)CCC34C)C2(C)C)C(O)C(OC2OC(CO)C(O)C(OC3OC(CO)C(O)C(OC4OC(COC5OC(CO)C(O)C(O)C5O)C(O)C(O)C4O)C3O)C2O)C1O (centres undefined) | 18.5% [at 11.5 µM] (inactive)

Row | SMILES | redox activity (% of DA3003)
21 | O=C(/C=C/c1ccc(O)cc1)OC[C@]12O[C@H]1[C@@H](O)[C@@H]1C=CO[C@@H](O[C@@H]3O[C@H](CO)[C@@H](O)[C@H](O)[C@H]3O)[C@@H]12 | -0.521% [at 25.6 µM] (inactive)
22 | CN1C(=O)c2ccccc2-n2c(nc3ccccc3c2=O)/C1=C/c1ccccc1 | 9.71% (inactive)
23 | O=C(c1ccc(NS(=O)(=O)c2cccc3cccnc23)cc1)N1CCN(CC2CC2)CC1 | 6.26% (inactive)
24 | C=CCc1ccc(O[C@@H]2O[C@H](CO[C@@H]3O[C@H](CO)[C@@H](O)[C@H](O)[C@H]3O)[C@@H](O)[C@H](O)[C@H]2O)c(O)c1 | -16.7% [at 25.6 µM] (inactive)
25 | C[C@@H]1O[C@@H](O[C@H]2[C@H](O[C@H]3CC[C@@]4(C)C(CC[C@]5(C)C4CC=C4[C@@H]6CC(C)(C)CC[C@]6(C(=O)O)CC[C@]45C)[C@]3(C)CO)OC[C@H](O)[C@@H]2O)[C@H](O)[C@H](O[C@@H]2OC[C@@H](O)[C@H](O)[C@H]2O)[C@H]1O (some centres undefined) | 0.416% [at 11.5 µM] (inactive)
26 | COC(=O)[C@@H]1C2CC3c4[nH]c5ccccc5c4CCN3CC2CC[C@@H]1O (some centres undefined) | 5.37% (inactive)
27 | CCC(C)C1NC(=O)C2CCCN2C(=O)C(C(C)C)NC(=O)c2ccccc2NC(=O)C(Cc2ccc(O)cc2)NC(=O)C(C)NC(=O)C(C(C)O)NC1=O (centres undefined) (cyclo([2Abz]VPITAY); configuration not given here) | 2.65% [at 25.6 µM] (inactive)
28 | CC(=O)NC(CCC(=O)O)C(=O)NCCc1ccc(O)cc1 (centres undefined) | -12.8% (inactive)
29 | COc1c2c(c(C)c3c1C(=O)OC3)OC1(C)CC(O)C3(O)C(C)(C)OC(=O)CCC3(C)C1C2 (centres undefined) | 17.7% [at 25.6 µM] (inactive)
30 | CC[C@H]1OC(=O)[C@H](C)[C@@H](OC2C[C@@](C)(OC)[C@@H](O)[C@H](C)O2)[C@H](C)[C@@H](OC2O[C@H](C)C[C@H](NC)[C@H]2O)[C@](C)(O)C[C@@H](C)CN(C)[C@H](C)[C@@H](O)[C@]1(C)O (some centres undefined) | 0.285% (inactive)
31 | NC(=O)[C@H]1CCCCc2c1[nH]c1ccc(Cl)cc21 | -2.97% [at 25.6 µM] (inactive)
32 | COc1ccc(C(OC2OC(CO)C(O)C(O)C2O)C(C)O)cc1 (centres undefined) | -1.83% (inactive)
33 | O=S(=O)(NC1CCNCC1)c1cc(S(=O)(=O)c2ccccc2)ccc1C(F)(F)F | -5.83% (inactive)
34 | CC1=C2C(=O)C=C(CO)[C@@H]2[C@H]2OC(=O)[C@H](C)[C@@H]2[C@@H](O)C1 | -8.6% (inactive)
35 | C[C@@H]1C[C@H](O[C@@H]2O[C@H](CO[C@@H]3OC[C@](O)(CO)[C@H]3O)[C@@H](O)[C@H](O)[C@H]2O)CC(C)(C)[C@H]1/C=C/[C@@H](C)O | -5.81% [at 25.6 µM] (inactive)
36 | CCn1nnnc1NCc1ccc(C(C)C)cc1 | -0.0306% (inactive)
37 | CC1=C2[C@@H]([C@H](C)CC[C@H]2/C=C(\C)C(=O)O)[C@H](O)C1 | -16.4% (inactive)
38 | C[C@H]1CC[C@@]2(OC1)O[C@H]1CC3C4CC=C5C[C@H](O)C[C@@H](O[C@@H]6O[C@@H](C)[C@H](O)[C@@H](O)[C@H]6O[C@@H]6O[C@@H](C)[C@H](O)[C@@H](O)[C@H]6O)[C@]5(C)C4CC[C@]3(C)[C@H]1[C@@H]2C (some centres undefined) | 8.97% [at 25.6 µM] (inactive)
39 | C(#Cc1cccc(CN2CCOCC2)c1)CCN1CCCCC1 | 8.31% (inactive)

Reference: PubChem BioAssay (NCATS)
